Measured values: article PMC4336329 (PLoS ONE, 2015)
Out of some 310,000 compounds screened, about 14,000 (4.5%) showed an effect of 50% or more. Effects have a minus sign here. The sample holds strong results, similar compounds and a random draw of the others, so the mix is not that of the screen.

target: human ether-à-go-go-related gene (hERG) potassium channel (human, UniProt Q12809); assay: primary screen, population patch clamp on CHO cells stably expressing hERG; higher = less effect of the substance
Sequence (Q12809 whole entry, looked up): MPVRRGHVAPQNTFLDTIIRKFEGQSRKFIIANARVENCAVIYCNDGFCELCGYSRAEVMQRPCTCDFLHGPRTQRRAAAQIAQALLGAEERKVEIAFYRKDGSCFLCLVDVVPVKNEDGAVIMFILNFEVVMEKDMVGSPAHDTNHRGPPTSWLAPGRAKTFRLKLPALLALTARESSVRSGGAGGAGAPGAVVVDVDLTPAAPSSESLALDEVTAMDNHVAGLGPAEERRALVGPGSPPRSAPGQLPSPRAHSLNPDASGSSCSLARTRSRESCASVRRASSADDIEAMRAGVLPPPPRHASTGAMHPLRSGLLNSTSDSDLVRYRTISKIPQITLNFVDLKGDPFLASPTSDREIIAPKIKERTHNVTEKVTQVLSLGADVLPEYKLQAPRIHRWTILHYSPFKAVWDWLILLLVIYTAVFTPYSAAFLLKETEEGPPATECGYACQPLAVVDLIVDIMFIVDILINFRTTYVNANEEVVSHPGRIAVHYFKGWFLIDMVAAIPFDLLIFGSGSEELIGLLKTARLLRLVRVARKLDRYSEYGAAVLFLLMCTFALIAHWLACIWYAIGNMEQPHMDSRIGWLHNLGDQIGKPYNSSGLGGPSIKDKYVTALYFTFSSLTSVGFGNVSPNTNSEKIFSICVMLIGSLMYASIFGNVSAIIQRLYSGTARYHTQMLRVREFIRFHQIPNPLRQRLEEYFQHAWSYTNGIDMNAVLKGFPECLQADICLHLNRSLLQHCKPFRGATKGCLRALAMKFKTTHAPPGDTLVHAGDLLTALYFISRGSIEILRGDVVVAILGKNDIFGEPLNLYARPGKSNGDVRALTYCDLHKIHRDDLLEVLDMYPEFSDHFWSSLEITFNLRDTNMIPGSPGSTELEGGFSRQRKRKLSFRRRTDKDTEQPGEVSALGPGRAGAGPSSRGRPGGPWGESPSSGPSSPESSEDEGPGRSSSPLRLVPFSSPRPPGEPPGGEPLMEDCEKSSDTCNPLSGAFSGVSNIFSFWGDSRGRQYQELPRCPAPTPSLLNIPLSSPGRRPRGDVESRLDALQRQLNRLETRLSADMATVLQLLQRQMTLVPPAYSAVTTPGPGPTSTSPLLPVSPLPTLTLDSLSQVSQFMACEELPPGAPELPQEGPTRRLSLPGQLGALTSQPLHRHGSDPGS
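Note: peak tail current of the secondary pulse compared with the same well before compound.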

| SMILES | hERG current change (%, negative = inhibition) at 10uM [%] |
| --- | --- |
| CN(Cc1ccccc1)Cc1nc2c(c(=O)n(C)c(=O)n2C)n1Cc1ccccc1Cl | -5.6 |
| CCN1CCN(CC(=O)Nc2ccc(Cl)c(Cl)c2)C(=O)C1=O | -5.76 |
| O=C(CSc1nc2ccccc2nc1N1CCOCC1)Nc1ccccc1F | -4.19 |
| N/C(=N\OC(=O)c1ccc(OCC(F)(F)F)nc1)c1ccc(Cl)cc1 | 19.5 |
| CC(C)N1CCN(Cc2ccncc2)CC1CCO (stereo not drawn) | 4.5 |
| CCC1C(c2ccccc2)NC(c2ccccc2)CC1(O)c1ccc(F)cc1.Cl (stereo not drawn) | 11.4 |
| Cc1ccc(-c2ccc(C(=O)O)[nH]2)cc1 | -19.1 |
| Cc1cc(-c2nnc(CCC(=O)NCc3ccc(OC(F)(F)F)cc3)o2)no1 | 3.05 |
| COc1ccc(CCNc2c3ccccc3nc3ccccc23)cc1OC.Cl | -69.7 |
| CCCCNC(=O)N1CCN(C/C=C/c2ccccc2)CC1 | -29.9 |
| COc1ccc(CNC(=O)C(=O)N2CCC3(CC2)OCCN3S(=O)(=O)c2ccc(C)cc2)cc1 | -29.9 |
| O=C1CCNc2c(Cl)cc(Cl)cc21 | -2.74 |
| CCOC(=O)CCNC(=O)N1CCCC(N(C)CCc2ccc(OC)c(OC)c2)C1 (stereo not drawn) | -6.37 |
| COC(=O)c1ccc(/C=N/NC(=O)c2cccc(F)c2)cc1 | 6.65 |
| CCOC(=O)Cn1c(=O)oc2cc(S(=O)(=O)N3CCc4ccccc43)ccc21 | -2.03 |
| Cc1sc2ncn(/N=C/c3ccco3)c(=O)c2c1C | -2.43 |
| CCOC(=O)Nc1ccc(S(=O)(=O)N2CCOCC2)cc1 | 6.38 |
| O=C(O)CCSc1nc2ccc(Br)cc2[nH]1 | 8.75 |
| Cc1ccc(SC(C)c2nc(-c3ccncc3)no2)cc1 (stereo not drawn) | -24.3 |
| Cn1c(CCN2CCN(c3ccc(F)cc3)CC2)nc2cc(NC(=O)c3ccco3)ccc21 | -63.6 |

| SMILES | hERG current change (%, negative = inhibition) at 10uM [%] |
| --- | --- |
| CCN(CC)S(=O)(=O)c1ccc(C)c(NC(=O)CN2CCN(Cc3ccccc3)CC2)c1.Cl | -69.1 |
| O=S(=O)(NCCc1ccccc1)c1ccc(-n2cnnn2)cc1 | -56.7 |
| O=C(CCC(=O)NNC(=O)COc1ccc(Br)cc1Br)NCc1ccccc1 | 16.9 |
| CN(CC(=O)NCC(=O)Nc1ccc(F)cc1)C1CCS(=O)(=O)C1 (stereo not drawn) | 13.3 |
| CC(C)OP(=O)(OC(C)C)C(NC(=O)c1ccccc1Br)C(N)=O (stereo not drawn) | 3.63 |
| Nc1cc(=O)[nH]c(SCC(=O)NC2CCCc3ccccc32)n1 (stereo not drawn) | 0.0692 |
| CCCNC(=O)c1onc(CSc2ccc(Cl)cc2)c1C(=O)NCCOC | -19.7 |
| Cn1c(=O)n(CCc2ccccc2)c(=O)c2c1nc1n2CCCN1c1ccccc1 | -20.7 |
| Cc1ccnn1-c1ccc(C(=O)N2CCCN(S(=O)(=O)c3ccc(F)cc3)CC2)cc1 | -69.7 |
| O=C(CSc1nnc(CNC(=O)c2ccccc2F)o1)NCc1ccccc1 | -7.93 |
| Cc1cccc(NC(=O)c2sc3nc4c(c(-c5cccs5)c3c2N)CN(C)CC4)c1 | -51.6 |
| CC(C)C(=O)c1cn(CC(=O)NCc2ccc3c(c2)OCO3)c2ccccc12 | 16 |
| Cl.OC(COc1cccc(OCC(O)CN2CCOCC2)c1)CN1CCOCC1 (stereo not drawn) | 7.41 |
| COc1cccc(NC(=O)CN(C)C(=O)c2cc(C)oc2C)c1 | 6.56 |
| COC(=O)c1sc(S(=O)(=O)NCc2cccs2)c(C(=O)OC)c1C | -19.1 |
| O=C(CCCn1c(=O)oc2ccccc21)N1CCN(c2ccc(F)cc2)CC1 | -63.9 |
| COc1ccc(N2CCN(C(=O)c3oc4ccccc4c3C)CC2)cc1 | -31.9 |
| Cc1ccc(CN(C)CC(=O)Nc2ccccc2C(=O)NC2CC2)o1 | -7.18 |
| COC(=O)c1cccnc1-n1c(=O)c2cccnc2n(Cc2ccc(Cl)cc2)c1=O | -26.6 |
